From PubChem BioAssay (NCI)
The panel holds about 79,000 compounds, 15% with a hit somewhere; the sample as a whole holds those more often. Activity calls are given as the source filed them. No stated cut-off is given here; in the data, active means growth inhibition above about 70%; inactive means the rest.

Legend:
[1] = NCI Yeast Anticancer Drug Screen. Data for the rad52 strain (AID 147);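 further: 0% = growth of vehicle-treated control cultures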; conditions: S. cerevisiae rad52 mutant growth inhibition, stronger effect = higher value
Summary of the method: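 Inhibition of yeast growth, referenced to vehicle controls, was the measured output for a strain with defective DNA damage repair.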

[2] = NCI Yeast Anticancer Drug Screen. Data for the wt1 strain (AID 149);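 further: 0% = growth of vehicle-treated wt1 cultures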; conditions: S. cerevisiae wt1 strain (SPY 50644) growth inhibition, stronger effect = higher value
Summary of the method: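 The wt1 strain was treated with compounds, and growth was compared with vehicle-treated cultures to give inhibition.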

[3] = NCI Yeast Anticancer Drug Screen. Data for the rad50EPP+ strain (AID 151);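 further: 0% = growth of vehicle-treated control cultures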; conditions: S. cerevisiae rad50 mutant strain, stronger effect = higher value
Summary of the method: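 Genetically defined yeast (rad50EPP+, DNA damage repair alteration) is grown with compound, and inhibition of growth is expressed relative to vehicle-treated controls.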

[4] = NCI Yeast Anticancer Drug Screen. Data for the rad50 strain (AID 155);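 further: 0% = growth of vehicle-only cultures of the same strain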; conditions: S. cerevisiae rad50 strain growth inhibition, stronger effect = higher value
Summary of the method: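 Cells are treated with compound, grown, and their growth is then scored against vehicle-only cultures of the same repair-deficient yeast strain.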

[5] = NCI Yeast Anticancer Drug Screen. Data for the mec2-1 strain (AID 157); conditions: S. cerevisiae mec2-1 strain, stronger effect = higher value
Summary of the method: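 Each compound was tested on mec2-1 yeast, a strain altered in DNA damage repair or cell cycle control. Growth inhibition is reported relative to vehicle.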

[6] = NCI Yeast Anticancer Drug Screen. Data for the rad14 strain (AID 159);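 further: 0% = growth of vehicle-treated control cultures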; conditions: S. cerevisiae rad14 strain growth inhibition, stronger effect = higher value
Summary of the method: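 Readout: yeast growth inhibition, referenced to vehicle-only cultures. Strain bears a defined alteration in DNA damage repair.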

[7] = NCI Yeast Anticancer Drug Screen. Data for the sgs1 mgt1 strain (AID 161);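 further: 0% = growth of cultures given vehicle only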; conditions: S. cerevisiae sgs1 mgt1 strain, stronger effect = higher value
Summary of the method: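 Read-out: growth inhibition vs vehicle controls. Cells: mutant yeast strain deficient in DNA damage repair.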

[8] = NCI Yeast Anticancer Drug Screen. Data for the cln2 rad14 strain (AID 165);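 further: 0% = growth equal to vehicle treated cultures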; conditions: S. cerevisiae cln2 rad14 strain, stronger effect = higher value
Summary of the method: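 Test compounds were added to cln2 rad14 yeast cultures; inhibition of growth was then determined by comparison with vehicle treatment.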

[9] = NCI Yeast Anticancer Drug Screen. Data for the bub3 strain (AID 167); conditions: S. cerevisiae bub3 mutant strain, stronger effect = higher value
Summary of the method: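 Part of a panel of yeast mutants defective in DNA damage repair or cell cycle regulation. Each strain is grown with compound, and inhibition is calculated relative to solvent-treated cultures.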

[10] = NCI Yeast Anticancer Drug Screen. Data for the wt2 strain (AID 169);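 further: 0% = growth of vehicle-treated yeast cultures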; conditions: S. cerevisiae wt2 strain growth inhibition, stronger effect = higher value
Summary of the method: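 The panel's yeast strains carry defined changes in DNA repair or cell cycle genes. Each strain is grown with compound, and growth loss is scored relative to vehicle.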

[11] = NCI Yeast Anticancer Drug Screen. Data for the mlh1 strain (AID 171);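 further: 0% = growth of vehicle-treated control cultures of the same strain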; conditions: S. cerevisiae mlh1 strain growth inhibition, stronger effect = higher value
Summary of the method: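 Inhibition values reflect reduced yeast growth in the presence of compound, referenced to vehicle controls, using a strain chosen for its alteration in DNA repair or cell cycle control.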

[12] = NCI Yeast Anticancer Drug Screen. Data for the sgs1 strain (AID 173);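 further: 0% = growth of vehicle-only control cultures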; conditions: S. cerevisiae sgs1 mutant, stronger effect = higher value
Summary of the method: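 Vehicle-treated cultures served as reference for growth inhibition of a yeast strain altered in DNA damage repair or cell cycle control after compound exposure.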

[13] = NCI Yeast Anticancer Drug Screen. Data for the mlh1 rad18 strain (AID 175); conditions: S. cerevisiae mlh1 rad18 strain growth inhibition, stronger effect = higher value
Summary of the method: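 Inhibition values reflect reduced growth of mutant yeast versus vehicle-treated controls following compound exposure; the mutations affect DNA damage repair.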

[14] = NCI Yeast Anticancer Drug Screen. Data for the rad18 strain (AID 177); conditions: S. cerevisiae rad18 mutant growth inhibition, stronger effect = higher value
Summary of the method: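 Steps: expose repair-mutant yeast to compound; measure growth; express as inhibition relative to vehicle control.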

[15] = at 5.0 µM (retest, dose inferred, filed as 0.5)
[16] = at 50.0 µM (retest, dose inferred, filed as 5.0)

Measured: growth inhibition

CCC(=O)N(c1ccccc1)C(C)CN1CCC(O)(c2cccc(C(F)(F)F)c2)CC1 (stereo unspecified)
active: [1]; at 100.0 µM 83% | [4]; at 100.0 µM 76% | [6]; at 100.0 µM 97% | [9]; at 100.0 µM 89% | [10]; at 100.0 µM 96% | [11]; at 100.0 µM 91% | [12]; at 100.0 µM 94%
inactive: [1]; at 1.2 µM 0% | [1]; at 3.7 µM 4% | [1]; at 11.0 µM 13% | [1]; at 33.0 µM 27% | [2]; at 1.2 µM 2% | [2]; at 3.7 µM 6% | [2]; at 11.0 µM 11% | [2]; at 33.0 µM 22% | [2]; at 100.0 µM 46% | [3]; at 1.2 µM -3% | [3]; at 3.7 µM -3% | [3]; at 11.0 µM -1% | [3]; at 33.0 µM -2% | [3]; at 100.0 µM -1% | [4]; at 1.2 µM -2% | [4]; at 3.7 µM -7% | [4]; [15] 21% | [4]; at 11.0 µM 3% | [4]; at 33.0 µM 26% | [4]; [16] 4% | [4]; at 50.0 µM 62.3% | [5]; at 1.2 µM 0% | [5]; at 3.7 µM 7% | [5]; [15] -2% | [5]; at 11.0 µM 17% | [5]; at 33.0 µM 23% | [5]; [16] 10% | [5]; at 50.0 µM 10.2% | [5]; at 100.0 µM 57% | [6]; at 1.2 µM 6% | [6]; at 3.7 µM 18% | [6]; at 11.0 µM 48% | [6]; at 33.0 µM 68% | [7]; [15] -4% | [7]; [16] 41% | [7]; at 50.0 µM 68.2% | [8]; [15] 7% | [8]; [16] 43% | [8]; at 50.0 µM 18.6% | [9]; at 1.2 µM 1% | [9]; at 3.7 µM 3% | [9]; [15] 4% | [9]; at 11.0 µM 17% | [9]; at 33.0 µM 49% | [9]; [16] 51% | [9]; at 50.0 µM 65.2% | [10]; at 1.2 µM 0% | [10]; at 3.7 µM 5% | [10]; at 11.0 µM 16% | [10]; at 33.0 µM 44% | [11]; at 1.2 µM 2% | [11]; at 3.7 µM 6% | [11]; at 11.0 µM 17% | [11]; at 33.0 µM 44% | [12]; at 1.2 µM 2% | [12]; at 3.7 µM 10% | [12]; at 11.0 µM 20% | [12]; at 33.0 µM 60% | [13]; [15] -3% | [13]; [16] 37% | [13]; at 50.0 µM 38.9% | [14]; at 1.2 µM 3% | [14]; at 3.7 µM 9% | [14]; at 11.0 µM 25% | [14]; at 33.0 µM 31% | [14]; at 100.0 µM 69%

OC(CN1CCCCC1)c1cc(Cl)c(Cl)c(Cl)c1 (stereo unspecified)
inactive: [1]; at 1.2 µM 3% | [1]; at 3.7 µM 11% | [1]; at 11.0 µM 17% | [1]; at 33.0 µM 28% | [1]; at 100.0 µM 40% | [2]; at 1.2 µM 4% | [2]; at 3.7 µM 9% | [2]; at 11.0 µM 6% | [2]; at 33.0 µM 6% | [2]; at 100.0 µM 14% | [3]; at 1.2 µM 3% | [3]; at 3.7 µM 8% | [3]; at 11.0 µM 10% | [3]; at 33.0 µM 7% | [3]; at 100.0 µM 1% | [4]; at 1.2 µM 5% | [4]; at 3.7 µM 13% | [4]; [15] 2% | [4]; at 11.0 µM 11% | [4]; at 33.0 µM 20% | [4]; [16] 41% | [4]; at 50.0 µM 38.4% | [4]; at 100.0 µM 36% | [5]; at 1.2 µM 5% | [5]; at 3.7 µM 11% | [5]; [15] 2% | [5]; at 11.0 µM 15% | [5]; at 33.0 µM 24% | [5]; [16] 49% | [5]; at 50.0 µM 32.2% | [5]; at 100.0 µM 38% | [6]; at 1.2 µM 9% | [6]; at 3.7 µM 25% | [6]; at 11.0 µM 33% | [6]; at 33.0 µM 28% | [6]; at 100.0 µM 39% | [7]; [15] 12% | [7]; [16] 49% | [7]; at 50.0 µM 57.1% | [8]; [15] 8% | [8]; [16] 35% | [8]; at 50.0 µM 51.6% | [9]; at 1.2 µM 3% | [9]; at 3.7 µM 9% | [9]; [15] 4% | [9]; at 11.0 µM 25% | [9]; at 33.0 µM 38% | [9]; [16] 38% | [9]; at 100.0 µM 53% | [10]; at 1.2 µM 3% | [10]; at 3.7 µM 8% | [10]; at 11.0 µM 10% | [10]; at 33.0 µM 12% | [10]; at 100.0 µM 15% | [12]; at 1.2 µM 6% | [12]; at 3.7 µM 14% | [12]; at 11.0 µM 20% | [12]; at 33.0 µM 27% | [12]; at 100.0 µM 37% | [13]; [15] 14% | [13]; [16] 43% | [13]; at 50.0 µM 50.4% | [14]; at 1.2 µM 5% | [14]; at 3.7 µM 13% | [14]; at 11.0 µM 8% | [14]; at 33.0 µM 14% | [14]; at 100.0 µM 22%
active: [9]; at 50.0 µM 70.8%
